Assay outcomes as filed in PubChem BioAssay.
USP30 inh = inhibitors of human USP30 deubiquitinase; inhibition, % at 25 µM; Q70CQ3; purified USP30, Ub-rhodamine cleavage fluorescence; actives 5.3% (n = 47,000)
USP10 block = human USP10 deubiquitinase inhibition; actives 1.1% (n = 47,000); purified USP10, Ub-rhodamine fluorescence, 60 min; Q14694; inhibition, % at 20 µM
Target sequence (Q14694 whole entry, looked up): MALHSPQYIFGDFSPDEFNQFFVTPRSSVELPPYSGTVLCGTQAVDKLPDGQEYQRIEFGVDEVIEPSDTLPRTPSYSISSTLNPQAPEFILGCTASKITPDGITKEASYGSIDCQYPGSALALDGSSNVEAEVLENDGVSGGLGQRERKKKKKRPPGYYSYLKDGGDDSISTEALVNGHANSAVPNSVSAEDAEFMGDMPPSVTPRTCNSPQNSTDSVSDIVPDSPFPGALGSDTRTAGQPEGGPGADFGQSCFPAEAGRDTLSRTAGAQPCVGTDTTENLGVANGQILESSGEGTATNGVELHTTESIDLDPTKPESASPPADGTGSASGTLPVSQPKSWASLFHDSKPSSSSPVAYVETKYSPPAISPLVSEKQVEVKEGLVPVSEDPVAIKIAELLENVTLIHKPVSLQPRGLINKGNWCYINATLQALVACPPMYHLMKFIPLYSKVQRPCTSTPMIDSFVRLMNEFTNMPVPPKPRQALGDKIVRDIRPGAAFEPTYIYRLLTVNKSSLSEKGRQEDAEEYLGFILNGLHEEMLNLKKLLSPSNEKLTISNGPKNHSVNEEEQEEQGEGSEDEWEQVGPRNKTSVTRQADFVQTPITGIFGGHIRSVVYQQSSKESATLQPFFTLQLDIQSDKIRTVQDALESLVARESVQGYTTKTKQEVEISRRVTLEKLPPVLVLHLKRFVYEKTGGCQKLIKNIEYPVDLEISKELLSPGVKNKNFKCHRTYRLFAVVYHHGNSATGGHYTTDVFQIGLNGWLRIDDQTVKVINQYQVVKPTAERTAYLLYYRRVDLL
USP7 inh = inhibitors of human USP7 deubiquitinase. Q93009. purified USP7, Ub-rhodamine cleavage fluorescence. actives 0.3% (n = 47,000). inhibition, % at 20 µM
USP17 block = blocks human USP17 ubiquitin-rhodamine cleavage. actives 6.5% (n = 47,000). AID 1645855. A8MUK1. inhibition, % at 50 µM. purified USP17, Ub-rhodamine cleavage fluorescence, 3 h
USP28 inh = blocks human USP28 ubiquitin-rhodamine cleavage; Q96RU2; purified USP28, Ub-rhodamine cleavage fluorescence, 30 min; inhibition, % at 25 µM; actives 3% (n = 47,000)
USP8 block = human USP8 deubiquitinase inhibition. purified USP8, Ub-rhodamine cleavage fluorescence, 30 min. inhibition, % at 20 µM. actives 4.2% (n = 47,000). AID 1645853
Each line names hits and unclear results; the compound was inactive in the other large screens. Compounds with a hit are over-represented: about 13% of the library has one in this group of screens. Cut-off read from the data, not from the text of the source: active = inhibition above about 30%; inactive = the rest.

CN(C)c1ccc(C2C3=C(CC(C)(C)CC3=O)Nc3ccccc3N2C(=O)Cc2ccc(Cl)cc2)cc1 (centres undefined)	USP8 block 31
OCCn1c(-c2ccccc2)cn2c(-c3ccccc3)c(-c3ccccc3)nc12	USP8 block 58
CCC(C(=O)Nc1ccc(-c2nc3cccnc3s2)cc1)c1ccccc1 (centres undefined)	USP8 block 36.3
O=C(CN1C(=O)c2ccccc2NC1=CN1CCOCC1)NCc1ccco1	none
O=C(Nc1ccc(OC(F)(F)F)cc1)NC1Cc2ccccc2C1	USP8 block 42.4
O=S1(=O)CCN(Cc2cccnc2)c2c(Oc3ccccc3F)nc(F)c(Cl)c21	none
COc1cc(N)c(Cl)cc1C(=O)OCC(=O)Nc1ccc(N2CCOCC2)cc1	USP17 block 38.1, USP8 block 38.7
CCC(C(=O)Nc1cc(=O)[nH]c2nc(-c3ccc(OC)cc3)nn12)c1ccccc1 (centres undefined)	none
Cc1c(S(=O)(=O)N2CCCC2)cc(C(=O)Nc2ccccc2)n1C	USP17 block 45.6
CCc1cc2cc3c(cc2nc1SCC(=O)N1CC(=O)Nc2ccccc21)OCO3	USP17 block 35.2
CN(C1CCCCC1)S(=O)(=O)N1CCCC(C(=O)NCc2cccc(Cl)c2)C1 (centres undefined)	USP30 inh 42.1
COc1ccc(C2CC(=O)N(CC(=O)Nc3ccc(NC(C)=O)cc3)c3ccccc3S2)cc1OC (centres undefined)	USP17 block 36.9 (no result: USP30 inh, USP28 inh)
N#Cc1ccc(NC(=O)COC(=O)C(Cc2c[nH]c3ccccc23)NC(=O)c2ccc(F)cc2)cc1 (centres undefined)	none
CN1CC(=O)N(C2CCNC2)Cc2c(NC3Cc4ccccc4C3)ncnc21 (centres undefined)	USP17 block 50
O=S(=O)(c1ccccc1)N1CCc2nc3ccccc3n2CC1	none
CS(=O)(=O)N(CC(=O)N1CC(=O)Nc2ccccc21)c1ccccc1	none
CCn1cc(C(=O)NCc2cccnc2)c(=O)c2cc(S(=O)(=O)N3CCCCC3)ccc21	none
O=C(CCC(=O)N1CCOc2ccccc21)Nc1cc(F)ccc1F	none
COc1ccc(-c2nn3c(c2C)NC(=O)CC3C(=O)Nc2ccc3c(c2)OCO3)cc1 (centres undefined)	USP30 inh 38.2
Cc1ccc(S(=O)(=O)NCc2cnc(C3CCCCO3)nc2)cc1 (centres undefined)	none
Cc1ccc(-c2cn(CC(=O)N3CCN(c4ccccc4)CC3)c(=O)o2)cc1	none
Clc1cccc(-n2ncc3c2ncn2nc(-c4ccccc4)nc32)c1	none
O=C1CO[C@H](c2ccc(NC(=O)c3cc(F)cc(F)c3)cc2)[C@@H](CO)N1	none
O=C(Cn1cnc(-c2noc(-c3cccc(F)c3)n2)c1)Nc1ccccc1	USP8 block 65
Cc1oc(C2CCC2)nc1C(=O)NCCCn1cccn1	none
CC(=O)Nc1cccc(C(=O)Nc2ccc(Cn3cncn3)cc2)c1	none
CC(C)CNC(=O)c1nc2c(s1)CCN(C(=O)Cc1ccccc1)CC2	none
COc1cc(NS(=O)(=O)c2ccc(NC(=O)COc3ccc(C)cc3Br)cc2)nc(OC)n1	USP30 inh 45, USP10 block 38
O=C(Nc1ccc(F)cc1)c1c(O)c2cnn(Cc3ccccc3)c2[nH]c1=O	USP8 block 42
CSc1cccc(NC(=O)CCc2ccc3nc(NC(C)=O)sc3c2)c1	USP30 inh 54
Cc1ccc(-c2nc3c(c(SCC(=O)NCc4ccco4)n2)COC(C)(C)C3)cc1	USP17 block 41
Cc1nc(C)c(-c2nc(-c3ccc4c(c3)[nH]c(=O)n4C3CCCC3)no2)s1	none
Cc1ccc(-c2nc(NC(=O)Nc3ccc(Cl)cc3)sc2C)cc1	USP17 block 60 (no result: USP7 inh)
Cc1cccc(N2CCN(c3cc(Sc4ccc5ccccc5c4)nc(N)n3)CC2)c1C	none
N#Cc1cccc(NC(=O)COC(=O)c2n[nH]c3ccccc23)c1	USP10 block 31, USP17 block 47
Cc1ccc(NC(=O)Cn2c(=O)n(CCC(=O)NCCc3ccccc3)c(=O)c3ccccc32)cc1C	USP10 block 31.8
O=C(Cn1cnc(-c2noc(-c3ccccc3)n2)c1)Nc1ccccc1	USP10 block 42, USP8 block 90 (no result: USP30 inh, USP28 inh)
C=C(C)[C@@H]1CC[C@@]2(C)C(=O)CC[C@H](C)[C@]2(O)C1	none
Cc1noc(C)c1COc1cccc(C(=O)Nc2cc(Cl)ccc2-n2cncn2)c1	USP17 block 38, USP28 inh 52
Cc1ccc(N2CCN(C3=NC(C(=O)Nc4ccccc4)CC(=O)N3)CC2)cc1 (centres undefined)	USP8 block 38.7
O=C(c1ccc(Cl)cc1)N1CCc2nc3ccccc3n2CC1	none
CCOCCCNc1cc(C(C)C)nc2nc(-c3cccnc3)nn12	none
COc1ccc(-c2onc(C)c2C)cc1S(=O)(=O)NCc1ccccc1	none
O=C(Cn1cnc2sc3c(c2c1=O)CCC3)NCCC1=CCCCC1	USP8 block 78
COc1ccc(OC)c(NC(=O)CSc2nc(C)nc3c2oc2ccccc23)c1	USP17 block 61
CN(C)CCNC(=O)c1cccc(C2CCCN(C(=O)Nc3ccccc3)C2)c1 (centres undefined)	none
O=C(Nc1nc2c(s1)CCCC2)c1cccc(Cl)c1Cl	USP28 inh 38.4
Cc1ccc(CNS(=O)(=O)c2ccc3c(c2)NC(=O)CC(C)S3)cc1 (centres undefined)	none
CC(=O)Nc1ccc(S(=O)(=O)Nc2ccc(OCc3ccccc3)cc2)cc1	none
CN1C(=O)c2ccccc2C(C(=O)NCc2ccc3c(c2)OCO3)C1c1cccs1 (centres undefined)	none
O=S(=O)(c1cccc2cccnc12)N1CCN(c2ccc(F)cc2)CC1	USP30 inh 30.4, USP8 block 55.9
Cc1nc(-c2ccccc2)n(Cc2ccccc2F)c(=O)c1CCO	none (no result: USP17 block)
